Data as given in PubChem BioAssay AID485344 (National Center for Advancing Translational Sciences (NCATS), 2010).
Hit rate of the full screen: of about 340,000 compounds, about 6,900 (2%) were called active. No stated cut-off is given here; in the data, active means inhibition above about 30%; inactive means below that, where a call was filed. For the sample, actives were picked, then their nearest neighbours and some compounds at random.

The compounds below were run against D(2) dopamine receptor (Homo sapiens) (UniProt P14416) (assay: HTS Assay for Allosteric Antagonists of the Human D2 Dopamine Receptor: Primary Screen for Antagonists). Settings: HEK293 TREx D2 cells, calcium flux, dopamine EC80; at 10 µM; active compounds read high.
Chain of D(2) dopamine receptor (Homo sapiens) (P14416 whole entry, looked up): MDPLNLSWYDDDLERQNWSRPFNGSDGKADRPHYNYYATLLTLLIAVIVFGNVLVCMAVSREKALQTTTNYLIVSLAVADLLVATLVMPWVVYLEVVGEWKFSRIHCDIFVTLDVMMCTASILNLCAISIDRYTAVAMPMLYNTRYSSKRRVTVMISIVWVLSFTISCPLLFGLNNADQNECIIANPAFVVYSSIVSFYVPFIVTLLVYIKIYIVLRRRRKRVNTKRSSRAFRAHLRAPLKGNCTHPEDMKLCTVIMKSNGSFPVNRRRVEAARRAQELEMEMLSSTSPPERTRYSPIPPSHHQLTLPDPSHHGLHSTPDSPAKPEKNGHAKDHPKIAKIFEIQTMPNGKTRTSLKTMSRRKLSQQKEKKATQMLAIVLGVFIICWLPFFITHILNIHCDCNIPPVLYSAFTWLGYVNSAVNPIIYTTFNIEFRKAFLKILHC
Description: NIH Chemical Genomics Center [NCGC] NIH Molecular Libraries Probe Centers Network [MLPCN] MLPCN Grant: NS064831-01 Assay Submitter (PI): David Sibley Dopamine receptors (DARs) are involved in the etiology and/or therapy of a number of neuropsychiatric and endocrine disorders. For instance, all receptor-based antiparkinsonian drugs work via stimulating the D2 DAR subtype whereas all FDA-approved antipsychotic agents are antagonists of this receptor. […] There are three different types of allosteric modulators that we are seeking, two of which will stimulate or augment receptor signaling, allosteric agonists and potentiators, while the third, allosteric antagonists, will attenuate receptor signaling. The present primary screening assay measures compound antagonism after an EC80 addition of dopamine by tracking calcium flux in a […], inducible Hek293 Trex D2 cell line.
Freshly passaged cells are plated in 1536 well black, clear bottom plates at a density of 4000 cells/well in 3 ul of complete media containing 1x tetracycline inducer. After an overnight incubation at 30 C in 5% CO2, cells are loaded with 2 ul of the no wash Calcium Assay Kit (ABD Bioquest) and incubated at room temperature for 30 to 90 minutes. Agonist read: A 10 cycle (1 second/cycle) baseline measurement is taken and then the FDSS online 1536 pintool delivers 23 nl of compound library (as well as dopamine controls) to the plate. The plate is measured for kinetically at 1 cycle/sec for 180 seconds. Following the 180 second read, 1 ul of an EC80 (negative modulation assay) is delivered by an onboard pipette head. Measurements are taken kinetically for an additional 180 seconds.
Further: 0% is about no effect.

inhibition, active:
Cn1c(=O)[nH]c(=O)c2c1nc(CN1CCN(c3ccccc3F)CC1)n2CCc1ccccc1 46.1%, Cc1cc(C)n(-c2nnc(C)n2NC(=O)c2cccc(Cl)c2)n1 46.8%, CCN1CCN(C(=O)c2ccccc2N(C)S(=O)(=O)c2ccc(C)cc2)CC1 40.9%, CCOC(=O)CN1C(=O)C(=O)c2cc(C)ccc21 37%, Cc1ccc(S(=O)(=O)N(C)CC(=O)OCC(=O)N2CC(=O)Nc3ccccc32)cc1 36.8%, O=C(NCCCN1CCN(c2ccc(F)cc2)CC1)Nc1ccc([N+](=O)[O-])cc1 45.2%, C[C@H]1[C@H]2c3nc4ccccc4n3C[C@H]1ON2C1CCCCC1 31%, O=C(NC1CCN(Cc2ccccc2)CC1)c1cc(Br)c(Br)[nH]1 78.3%, N#CCCCn1c(O)c(N=NC(=O)C(O)c2ccccc2)c2ccccc21 (stereo not drawn) 38.5%, OCC1(CCc2ccccc2)CCN(Cc2ccc3nsnc3c2)CC1 36.1%, O=C1C2CCCN2C(=O)N1CCCCN1CCN(c2cccc(C(F)(F)F)c2)CC1 (stereo not drawn) 106%

inhibition, inactive:
COc1ccc(OCCCCN2CCC(C)CC2)cc1 7.68%, COc1cccc(CNC(=O)CCC2CCCN(C(=O)c3ccc(F)c(Cl)c3)C2)c1 (stereo not drawn) 7.84%, S=C(Nc1cccc(Cl)c1)Nc1ccc2c(c1)OCCO2 3.88%, COc1ccc(S(=O)(=O)Nc2cc(C)on2)cc1NC(C)=O 15.7%, O=C(COC(=O)/C=C/c1ccc(OC(F)F)cc1)NC1CCCCC1 -18.9%, CC(C)CCN1CCN=C1N(C)C 8.98%, O=C(CSc1nnc(CN2CCCC2)n1-c1ccc(F)cc1)c1ccc2c(c1)OCO2 8.14%, COc1ccccc1-c1nn(Cc2ccccc2)cc1C(=O)N1CCN(c2ncccn2)CC1 -14.3%, CSCCC(NC(=O)c1ccccc1)C(=O)N1CCN(Cc2ccc(Cl)cc2)CC1 (stereo not drawn) -14.3%, CCOC(=O)c1sc(NC(=O)C2CSC3(C)CCC(=O)N23)nc1C (stereo not drawn) -25.8%, N#Cc1ccccc1S(=O)(=O)N1CCN(Cc2c(O)ccc3ccccc23)CC1 -16.7%, Cc1ccc2[nH]c3c(c2c1)CN(C(=O)CN1CCN(c2ccccc2)CC1)CC3 4.69%, CCN(CC(=O)NCc1cccs1)C(=O)c1ccc(OC)c(S(=O)(=O)N2CCOCC2)c1 13.8%, O=C(COC(=O)c1ccccc1SCC(=O)NC1CCCCC1)NC1CCCCC1 -0.864%, CCOC(=O)C1CCN(C(=O)Cn2nc(C)c3c(C)n(-c4ccccc4)nc3c2=O)CC1 2.33%, O=C(CCNC(=O)c1ccc(Cl)cc1)NC1CCCc2ccccc21 (stereo not drawn) -3.04%, Cc1ccc(C)c(OCCC(=O)OCC(=O)c2ccc3c(c2)NC(=O)CO3)c1 -0.691%, CCOC(=O)N1CCN(C(=O)c2ccccc2N(Cc2ccccc2)S(=O)(=O)c2ccc(OC)cc2)CC1 -13.3%, COc1cccc(NC(=O)CN(C)C(=O)c2cc(C3CC3)nn2-c2ccccc2)c1 -0.486%, O=C(NC1CCN(Cc2ccccc2)CC1)c1c(F)cccc1F 24.1%, CC(=O)Nc1ccc(S(=O)(=O)NC(C)C(=O)OCCOc2ccc(F)cc2)cc1 (stereo not drawn) 8.18%, CC1(C)O[C@@H]2[C@H](O1)[C@@H](CO)O[C@H]2n1c(N2CCCCC2)nc2c(N)ncnc21 15.7%, COc1ccc(CN2CCN(C(=O)c3cc(C4CC4)nn3-c3ccccc3)CC2)cc1F -4.93%, Cc1noc(C)c1COc1ccc(C(=O)NCCOc2ccccc2)cc1 -11%, Cc1ccc(-c2nn(-c3ccccc3)cc2C(=O)NC2CCC(O)CC2)cc1 (stereo not drawn) 11.3%, CCOC(=O)CSc1nnc(-c2ccco2)n1C 25.3%, Cn1c(SCC(=O)Nc2ccc(N3CCOCC3)cc2)nnc1C(F)(F)F 6.16%, Cc1cc(NC(=O)CCC2COc3ccccc3O2)no1 (stereo not drawn) 16.6%, C[C@H](OC(=O)n1ccnc1)[C@@H]1O[C@@]2(C)CCC[C@@H]1O2 -7.72%, O=S(=O)(c1cccs1)N1CCN(CCOc2ccccc2)CC1 -9.4%, Cc1ccc(C)c(NC(=O)C(c2ccccc2)N2CCN(CC(=O)NC3CC3)CC2)c1 (stereo not drawn) 5.16%, Cc1ccc(N2CC(C(=O)NCCS(=O)(=O)N3CCN(c4ccccc4)CC3)CC2=O)cc1 (stereo not drawn) 8.52%, Cc1ccc(S(=O)(=O)NCCC(=O)NCc2ccc(Cl)cc2)cc1C -19%, COCCNc1nnc(SCC(=O)NNC(=O)c2ccco2)s1 -27.3%, O=C1C=C(c2cccc(Br)c2)C[C@@H](c2ccc(F)cc2)C1 -5.1%, CN(CC(=O)NCC(c1ccccc1)N1CCCC1)S(=O)(=O)c1ccc(Cl)cc1 (stereo not drawn) 11.7%, CCCCn1c(N)c(N(CCC(C)C)C(=O)COC(=O)c2cccnc2OCC)c(=O)[nH]c1=O -12.2%, O=C(Nc1ccc(F)cc1)N1CCN(c2ccc(F)cc2)CC1 -1.72%, CSc1ncccc1C(=O)Nc1ccc2c(c1)OCO2 -3.04%, O=C(c1cc2ccccc2o1)N1CCN(S(=O)(=O)c2ccc(Cl)s2)CC1 17.4%, CCN(C(=O)CSc1nc2ccccc2n1CC)C1CCS(=O)(=O)C1 (stereo not drawn) 8.24%, Cc1ccc(NC(=O)CCCNC(=O)c2ccc(Cl)cc2)cc1S(=O)(=O)N1CCCCC1 2.49%, CC(C)(O)C#Cc1ccc(CN2CCC(CO)(CCc3ccccc3)CC2)cc1 14.6%, Cc1nnc(NC(=O)c2ccc3nccnc3c2)s1 3.14%, CCOc1ccc(CC(=O)NC2CCN(Cc3ccccc3)CC2)cc1 7.65%, COCCn1c(C)cc(C(=O)CSc2ncnc3sc4c(c23)CCC4)c1C 9.53%, COc1ccc(C(=O)OCC(=O)c2cc(C)n(CC3CCCO3)c2C)cc1[N+](=O)[O-] (stereo not drawn) -5.34%
